PLCg1 inh = inhibitors of human phospholipase C gamma1; P19174; purified PLC-gamma1, fluorogenic substrate, fluorescence; inhibition, % at 12.2 µM; 0.84% of 370,000 active; in the data active = inhibition above about 9.5%
UHRF1 binding = blocks human UHRF1 binding to methylated DNA. inhibition, % at 4.4 µM. AID 687016. UHRF1 binding to methylated oligo, TR-FRET. 0.75% of 370,000 active. Q96T88;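 also: UHRF1 SRA domain binding a hemimethylated CpG hairpin DNA probe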
LEDGF integ inh = blocks HIV-1 LEDGF/p75-dependent DNA integration; 0.64% of 370,000 active; TR-FRET IN-LEDGF/p75 DNA integration, Eu/Cy5; AID 743269; inhibition, % at 3.7 µM;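 active = inhibition above the screen-wide mean plus 3 SD, cut at about 13% in these data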;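 also: signal is the Cy5 over europium emission ratio at 671 and 618 nm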
PLC-beta3 inh = blocks human PLC-beta3 enzyme activity; Purified PLC-beta3, fluorogenic substrate, fluorescence; 0.18% of 370,000 active; Q01970; inhibition, % at 12.2 µM; in the data active = inhibition above about 11%
MBD2 DNA inh = inhibitors of human MBD2 binding to methylated oligonucleotide; Q9UBB5; TR-FRET; inhibition, % at 4.4 µM; 0.31% of 370,000 active; AID 686964; in the data active = inhibition above about 13%
Target sequence (Q9UBB5 whole entry, looked up): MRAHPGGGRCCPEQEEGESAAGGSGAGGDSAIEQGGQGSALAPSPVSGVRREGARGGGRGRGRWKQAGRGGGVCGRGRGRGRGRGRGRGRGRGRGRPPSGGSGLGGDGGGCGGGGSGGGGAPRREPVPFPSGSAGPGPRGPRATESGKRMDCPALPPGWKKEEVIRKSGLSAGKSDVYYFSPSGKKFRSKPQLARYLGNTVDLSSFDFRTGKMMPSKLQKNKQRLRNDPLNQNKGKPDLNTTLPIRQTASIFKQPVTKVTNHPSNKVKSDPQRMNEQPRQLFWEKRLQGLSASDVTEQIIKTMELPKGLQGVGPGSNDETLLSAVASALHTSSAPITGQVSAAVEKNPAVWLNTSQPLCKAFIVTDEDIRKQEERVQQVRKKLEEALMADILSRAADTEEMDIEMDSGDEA
UHRF1 ctr MBD2 = inhibits human UHRF1 binding to methylated oligonucleotide, MBD2 counter-screen; shares compounds with MBD2 DNA inh; TR-FRET; inhibition, % at 4.4 µM; 25% of 1,000 active;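 also: UHRF1 SRA domain binding a labeled hemimethylated CpG hairpin DNA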
MBD2 confirm = MBD2-DBD methyl-DNA binding inhibition, TR-FRET confirmation; AID 720531; 26% of 1,000 active; shares compounds with MBD2 DNA inh; TR-FRET MBD2-DBD binding to methylated oligonucleotide; inhibition, % at 4.4 µM; in the data active = inhibition above about 14%
PLCg1 ctr = inhibits human PLC-gamma1 in PLC-beta3 counter-screen | inhibition, % at 12.3 µM | purified PLC-gamma1, fluorogenic substrate, fluorescence | shares compounds with PLCg1 inh | 3.1% of 3,300 active; in the data active = inhibition above about 9.5%
PLCb3 confirm = human PLC-beta3 inhibition, confirmation; shares compounds with PLCg1 inh; purified PLC-beta3, fluorogenic substrate fluorescence; inhibition, % at 12.3 µM; 1% of 3,300 active; AID 743261; in the data active = inhibition above about 11%
IN multimer act = activates HIV-1 integrase multimerization in LEDGF counter-screen; TR-FRET HIV-1 integrase multimerization, biochemical; shares compounds with LEDGF integ inh; AID 1053131; activation, % at 7.7 µM; 17% of 2,000 active; in the data active = activation above about 8.9%
TRFRET interf = counter-screen for LEDGF/p75 integration inhibitors: TR-FRET optical interference; shares compounds with LEDGF integ inh; TR-FRET optical interference counterscreen, HIV-1 IN multimerization; inhibition, % at 7.7 µM; 2,000 tested, under 10 active; AID 1053135;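 active = inhibition above the mean over all tested compounds plus 3 SD, which no compound reached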
LEDGF integ conf = confirmation of HIV-1 LEDGF/p75-dependent integration inhibitors. TR-FRET LEDGF/p75-dependent HIV-1 integration, biochemical. inhibition, % at 3.7 µM. AID 1053136. 36% of 2,000 active. shares compounds with LEDGF integ inh; in the data active = inhibition above about 14%
Large screens that a line does not name were inactive (follow-up assays come after a bar, where shown). Rows were chosen to be rich in hits. Some 2.4% of all compounds tested hit in one or more screens of this group. Rule as the data show it, unless noted: active = inhibition above about 21%; inactive = the rest.

CCOC(=O)c1ccc(-c2ccc3oc(-c4ccsc4)cc(=O)c3c2)cc1F	PLCg1 inh 10 | PLCg1 ctr inactive | PLCb3 confirm inactive
N[C@@H](Cc1ccc(O)c(O)c1)C(=O)O	UHRF1 binding 67, LEDGF integ inh 89, MBD2 DNA inh 34 | UHRF1 ctr MBD2 96 | MBD2 confirm 59 | IN multimer act 53 | TRFRET interf inactive | LEDGF integ conf 93
O=C(CN1CCCc2ccccc21)NCc1ccc(Cl)cc1	none
CCOc1ccccc1NC(=O)CC(O)(C(F)(F)F)C(F)(F)F	none
O=C(NCCc1ccccc1Cl)[C@@H]1CCCN1C(=O)[C@H](Cc1cccnc1)NC(=O)N1CCOCC1	none
CC1(c2nnnn2-c2ccc3c(c2)OCCO3)CCC(=O)N1CCCN1CCOCC1 (stereo not drawn)	none
CC(C)(C)c1ccc(S(=O)(=O)Nc2ccc(C(O)(C(F)(F)F)C(F)(F)F)cc2)cc1	PLCg1 inh 13 | PLCg1 ctr inactive | PLCb3 confirm inactive
O=C(CN1CCN(c2ccc(F)cc2)CC1)NC(=O)NCc1ccco1	none
CC1(C)CC(=O)N(CC(=O)N2CCN(Cc3ccc4c(c3)OCO4)CC2)c2ccccc2S1(=O)=O	none
Cc1cc(C)c(C)c(S(=O)(=O)N2CCSCC2)c1C	none
O=C(NC1CCCCN(Cc2cccc(C(F)(F)F)c2)C1=O)c1cccc(C(F)(F)F)c1 (stereo not drawn)	none
O=C1CCC[C@H]2C[C@H](NCc3cccc(F)c3)CC[C@]23CCCN13	none
Cc1ccsc1C(=O)N1CCCC(C)(C(=O)NS(=O)(=O)C2CC2)C1 (stereo not drawn)	PLCg1 inh 9.8 | PLCg1 ctr inactive | PLCb3 confirm inactive
CN1C(=O)C[C@@](C#N)(C(=O)NCC(F)(F)F)[C@H]1c1ccccc1	none
COC(=O)C1=C(C)N(Cc2ccccc2)C(=NCc2cccc(C(F)(F)F)c2)N[C@H]1c1cccc(F)c1	PLCg1 inh 13 | PLCg1 ctr inactive | PLCb3 confirm inactive
O=C(NC1CCCCC1)NC1CCN(C(=S)NCc2ccco2)CC1	none
COC(=O)C1=C(C)N(Cc2cccc(C(F)(F)F)c2)C(=NCc2ccccc2C(F)(F)F)NC1c1ccc(Cl)cc1 (stereo not drawn)	PLC-beta3 inh 14 | PLCg1 ctr inactive | PLCb3 confirm inactive
O=C1C=C(O)c2c(O)cc(O)c(O)c2C1=O	PLCg1 inh 31, UHRF1 binding 77, LEDGF integ inh 60, PLC-beta3 inh 15, MBD2 DNA inh 49 | UHRF1 ctr MBD2 51 | MBD2 confirm 26 | PLCg1 ctr inactive | PLCb3 confirm inactive | IN multimer act 103 | TRFRET interf inactive | LEDGF integ conf 84
CC(COc1cc(F)cc(F)c1)CN1CCC(C(O)(c2ccccc2)c2ccccc2)CC1 (stereo not drawn)	none
CC1CCC2(CCC(=O)N2CCCO)CC1 (stereo not drawn)	none
Cc1c(O)cc2c(c1O)C(=O)CC(c1ccc(O)cc1)O2 (stereo not drawn)	UHRF1 binding 29, LEDGF integ inh 22, MBD2 DNA inh 15 | UHRF1 ctr MBD2 inactive | MBD2 confirm inactive | IN multimer act 37 | TRFRET interf inactive | LEDGF integ conf 39
Cc1cc(=O)[nH]c(SCC(=O)Nc2ccc(C)c(S(=O)(=O)N3CCCCC3)c2)n1	PLCg1 inh 12 | PLCg1 ctr inactive | PLCb3 confirm inactive
CCOC(=O)C1(CCOc2ccccc2)CCN(Cc2ccc(OC)c(O)c2)CC1	PLCg1 inh 10.3 | PLCg1 ctr inactive | PLCb3 confirm inactive
COc1ccccc1Cc1c(-c2ccc(OC)c(OC)c2)nc2cc(C)c(Br)c(C)n12	UHRF1 binding 26, LEDGF integ inh 18, MBD2 DNA inh 19 | UHRF1 ctr MBD2 inactive | MBD2 confirm inactive | IN multimer act inactive | TRFRET interf inactive | LEDGF integ conf inactive
COc1cc(-c2ccc3oc(-c4ccsc4)cc(=O)c3c2)cc(OC)c1OC	none
O=C(c1ccncc1)N1CCN(C(=O)c2cccs2)CC1	none
CCOc1ncccc1C(=O)OCC(=O)c1c(N)n(C)c(=O)n(C)c1=O	PLC-beta3 inh 11 | PLCg1 ctr inactive | PLCb3 confirm inactive
O=C(CC1SC(=NC2CCCCC2)NC1=O)Nc1ccccc1 (stereo not drawn)	PLCg1 inh 11 | PLCg1 ctr inactive | PLCb3 confirm inactive
O=C(N/N=C/c1ccc(F)cc1)c1cc(-c2ccco2)nc2ccccc12	UHRF1 binding 28, LEDGF integ inh 15, MBD2 DNA inh 19 | UHRF1 ctr MBD2 52 | MBD2 confirm 36 | IN multimer act 24 | TRFRET interf inactive | LEDGF integ conf 48
COc1ccc(NS(=O)(=O)c2ccc(SC)cc2)cc1	PLCg1 inh 12 | PLCg1 ctr inactive | PLCb3 confirm inactive
COc1ccc(NC(=O)C2Cc3c(-c4cccc(F)c4)ccnc3O2)cc1 (stereo not drawn)	none
